Only some compounds are listed: those with a hit (about 3.5% of all), similar ones and a draw of the others.
MITF inh: inhibitors of human MITF | O75030 | actives 0.91% (n = 650,000) | AlphaScreen MITF homodimerization, bead proximity signal | inhibition, % at 2.6 µM; in the data active = inhibition above about 50%;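 note: 0% = vehicle wells with protein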
FBW7 act: human FBW7 E3 ligase activation, primary screen. AlphaScreen FBW7–phospho-cyclin E peptide binding, activator screen. actives 0.13% (n = 650,000). normalized activity (activation), % at 26.1 µM; in the data active = normalized activity above about 1.9%;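 note: purified mutant Fbw7 with reduced substrate affinity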
GPR151 ag: human GPR151 activation. Q8TDV0. PathHunter beta-arrestin GPR151 cells, luminescence. activation, % at 11.2 µM. actives 1% (n = 650,000); in the data active = activation above about 4.9%;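 note: 0% = median of compound wells and 100% = cells with positive control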
Target sequence (Q8TDV0 whole entry, looked up): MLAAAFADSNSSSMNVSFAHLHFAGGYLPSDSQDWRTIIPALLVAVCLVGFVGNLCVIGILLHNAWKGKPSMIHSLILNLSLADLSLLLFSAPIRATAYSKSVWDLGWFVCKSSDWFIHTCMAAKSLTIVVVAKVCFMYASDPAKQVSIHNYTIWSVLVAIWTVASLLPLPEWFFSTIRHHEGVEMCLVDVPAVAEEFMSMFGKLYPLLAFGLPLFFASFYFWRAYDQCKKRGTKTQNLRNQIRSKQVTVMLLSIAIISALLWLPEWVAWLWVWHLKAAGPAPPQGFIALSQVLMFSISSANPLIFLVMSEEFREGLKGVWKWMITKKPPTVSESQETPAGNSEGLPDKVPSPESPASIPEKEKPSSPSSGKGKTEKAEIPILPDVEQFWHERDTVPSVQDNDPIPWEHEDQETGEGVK
TEAD-YAP block: TEAD-YAP interaction inhibition; actives 1.4% (n = 640,000); inhibition, % at 9.12 µM; AID 1259422; HEK-TIYL cells, TEAD-Gal4/YAP UAS-luciferase luminescence; in the data active = inhibition above about 32%;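 note: 0% = median of test compound wells and 100% = reference inhibitor wells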
GPR151 conf act: human GPR151 activation, confirmation screen; shares compounds with GPR151 ag; GPR151 PathHunter beta-arrestin cells, luminescence, 90 min; % of EA-reagent control over plate median; activation, % at 11.2 µM; 6,700 tested, under 10 active; AID 1508609;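 active = mean percent activation across replicates above the confirmation screen cutoff of 4.91%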
GPR119 counter: activates human GPR119 in a GPR151 counter-screen | GPR119 PathHunter beta-arrestin cells, luminescence, 90 min; 0 = compound-well median, 100 = enzyme-acceptor control | shares compounds with GPR151 ag | activation, % at 11.2 µM | actives 0.3% (n = 6,700);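 active = mean percent activation in the counterscreen above 29.09%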;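 note: counterscreen on off-target GPR119 to flag nonselective hits from the GPR151 activator screen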
Starred values were filed as active, the others as inactive; . = no result given.

SMILES	MITF inh	FBW7 act	GPR151 ag	TEAD-YAP block	GPR151 conf act	GPR119 counter
COc1ccc(C2Nn3c(C)nnc3SC2C(=O)N2CCCC2)cc1Br (stereo not drawn)	10	0	5.1*	6	0	-5
Cc1cc(C)nc(NS(=O)(=O)c2ccc(NC(=O)Cc3ccc(F)cc3)cc2)n1	5	0	0	-2	.	.
COc1ccccc1OCCCC(=O)Nc1nnc(C2CCCCC2)s1	6	0	5.2*	-1	1	5
COc1cccc(N2C(=O)CC(SC(N)=Nc3ccccc3)C2=O)c1 (stereo not drawn)	-4	0	10.0*	-3	0	-3
O=C(c1c(F)cccc1F)N1CCN(S(=O)(=O)c2ccc(Br)cc2)CC1	5	0	6.1*	-14	0	13
COC(=O)c1ccc(OCCOCCOc2cccc3ccc(C)nc23)cc1	7	0	-1	2	.	.
C/C(CCc1ccc2c(c1)OCO2)=N\N=C(/N)SC1CC(=O)N(c2ccccc2)C1=O (stereo not drawn)	13	0	6.1*	-4	0	-13
Cc1ccc2c(c1)OCC(c1nc3ccc(-c4ccncc4)cc3[nH]1)O2 (stereo not drawn)	10	0	5.1*	-7	0	-2
Cc1cc(C)nc(NC(=O)Cc2ccc(F)cc2)n1	-1	0	13*	-6	0	-3
Cc1cc(Nc2ccc3c(c2)OCO3)nc(Nc2ccc(N3CCOCC3)cc2)n1	18	0	10.0*	93*	2	71*
COc1ccc2c(c1OC)C(=O)NC(C)=C(C(=O)OC(C)(C)C)C2O (stereo not drawn)	-6	0	12*	8	0	-3
COc1ccc(C(=O)Nc2cccc(-c3nc4ncccc4o3)c2C)cc1OC	-1	0	5.5*	9	1	3
CC(C)N(CCNc1nc(NCc2cccnc2)nc2nc[nH]c12)C(C)C	-4	0	6.2*	4	0	-2
C=C(C)c1nc2ccc(-c3ccc4nc(C(=C)C)oc(=O)c4c3)cc2c(=O)o1	18	0	0	0	.	.
CCCCN(C)c1ncnc2scc(-c3ccccc3)c12	16	0	1	-2	.	.
Cc1ccc(C)c(OCCn2cc(C(F)(F)F)cc(Cl)c2=O)c1	11	1	0	0	.	.
CCOC(=O)C1(CC2CCCCO2)CCN(CCCSC)CC1 (stereo not drawn)	0	0	6.6*	-2	0	-9
COc1ccc(C(CC(=O)O)NC(=O)OC(C)(C)C)cc1 (stereo not drawn)	-11	0	-1	8	.	.
Cn1c(=O)c2c(nc(SCc3ccccn3)n2C)n(C)c1=O	13	0	0	13	.	.
O=S(=O)(c1ccccc1)N1N=C(c2ccccc2)CC1c1ccco1 (stereo not drawn)	10	0	5.4*	20	0	-2
CCc1ccc(NC(=O)CCNS(=O)(=O)c2cc(Br)cnc2N)cc1	6	1	1	12	.	.
OC1CC(C2OCCO2)CCC1Nc1ccccc1 (stereo not drawn)	-12	0	0	-1	.	.
Cn1c(=O)c2c(nc(SCc3ccccc3F)n2C)n(C)c1=O	1	0	4.9*	7	1	12
Cc1ccc2nc(Cl)c3cc(C(=O)N4CCN(C)CC4)sc3c2c1	8	0	0	-4	.	.
Cc1cccc(OCc2nnc(SCCN3CCCCC3)n2C)c1	-3	0	0	-3	.	.
SMILES	MITF inh	FBW7 act	GPR151 ag	TEAD-YAP block	GPR151 conf act	GPR119 counter
CC(=O)c1c(C)[nH]c(C(=O)COc2cc(C)cc(C)c2)c1C	8	0	5.6*	7	1	2
CO[C@H]1[C@H](NC(=O)Cc2ccccc2)c2ccccc2C12CCN(C(=O)C=C(C)C)CC2	0	1	1	-18	.	.
FC(F)(F)c1nnc2c3ccccc3c(NC3CC3)nn12	6	0	7.3*	1	0	8
Cc1ccc(Nc2ncnc3sc4c(c23)CCCC4)cc1	17	0	20*	5	1	-2
O=[N+]([O-])c1cccc(C2SCCN2S(=O)(=O)c2ccc(I)cc2)c1 (stereo not drawn)	3	0	0	-5	.	.
Cn1nnc2cc(NC(=O)Nc3ccccc3F)ccc21	2	0	-3	11	.	.
CCc1nc2ccc(-c3ccc4nc(CC)oc(=O)c4c3)cc2c(=O)o1	14	0	8.8*	-1	0	6
COc1ccc(C(=O)N/C(=C/c2ccccc2)C(=O)NC(C)C(=O)O)cc1 (stereo not drawn)	11	0	8.7*	3	1	11
CCOCCCNC(=O)Cn1ncc2c1-c1cc(C)ccc1OC2	5	0	0	5	.	.
Cc1ccc(N2CC(NC(=O)NC(C)(CO)CO)CC2=O)cc1 (stereo not drawn)	-12	0	2	-3	.	.
C[n+]1ccccc1/C=C/c1ccccc1	9	0	0	0	.	.
COc1cccc(CNC(=O)c2ccc3c(c2)NC(=O)c2ccccc2S3)c1	1	0	0	10	.	.
CCN1C(=O)c2cccc3c(NC(=O)Cc4cccs4)ccc1c23	-3	0	-1	8	.	.
COc1ccccc1NC(=S)N(Cc1ccc(Br)cc1)Cc1ccc(C(=O)O)cc1	1	0	-1	8	.	.
COc1ccccc1NC(=O)C1OC2OC(C)(C)OC2C2OC(C)(C)OC12 (stereo not drawn)	-5	0	-1	-3	.	.
CCCN(CCC)CCN1C(=O)C2C(C(=O)Nc3ccc(F)c(Cl)c3)C3C=CC2(O3)C1C(=O)NC1CCCC(C)C1C (stereo not drawn)	1	0	6.9*	9	1	-1
COc1ccc(CCn2c(C)c(C(C)=O)c3cc(OC(=O)c4cccc(Cl)c4)ccc32)cc1OC	-2	0	-1	-6	.	.
O=[N+]([O-])c1cccc(C2CC(c3ccc(Br)cc3)=NN2S(=O)(=O)c2ccccc2)c1 (stereo not drawn)	8	0	5.4*	-4	0	12
COc1ccccc1NC(=O)[C@H]1O[C@@H]2OC(C)(C)O[C@@H]2[C@H]2OC(C)(C)O[C@H]21	-5	0	6.9*	8	2	10
Nc1nc(SCc2ccc(F)cc2)nn1CC(=O)Nc1ccccc1F	26	0	6.3*	-4	0	-5
Cc1ccc(NC(=O)CSc2cn(Cc3ccc(F)cc3)c3ccccc23)cc1	5	0	7.0*	-2	-1	-4

Compound activity from PubChem.
